Assay results published in ChEMBL document CHEMBL3988442, “University of Dundee, Small-Polar-MMV Screening Library” (2021).
The whole screen tested about 48,000 compounds, of which about 13,000 (27%) showed an effect of 50% or more. The list shows a part of the results.

These compounds were tested on Wolbachia pipientis (assay: Anti-Wolbachia Cell-Based Screen). Details: 5 µM.
Assay type: functional
Set-up: scale not given: in the data most compounds retested in dose-response had high values

| Structure (SMILES) | Percent Effect |
| --- | --- |
| Cc1ccccc1C(=O)N1C[C@@H]2COC[C@]2(COCc2cccnc2)C1.O=C(O)C(F)(F)F | -1.339% |
| O=C(NCCCN1CCOCC1)c1cc(-c2ccc3c(c2)CCO3)n[nH]1 | -1.634% |
| CN(C)C(=O)COCc1cncc2c1CCN(Cc1cnn(C)c1)C2.O=C(O)C(F)(F)F.O=C(O)C(F)(F)F | -8.97% |
| CCn1c(N)nc2cc(C(=O)N3CCCN(C)CC3)cnc21 | -5.515% |
| Cc1nc2n(n1)CC(NCc1cc(Cl)c3c(c1)OCCO3)CC2 (configuration not stated) | 95.39% |
| CCOc1ccccc1C(CC(=O)Nc1ccc(C)cn1)NC(C)=O (configuration not stated) | -11.24% |
| CCc1nc(CCn2cc(-c3nccn3C)nn2)no1 | -10.63% |
| CCn1ccnc1CN1CCC(CCC(=O)Nc2ccccc2Cl)CC1 | 11.39% |
| Cc1ccc(C(=O)NC2CCN(Cc3noc(CC(C)C)n3)CC2)s1 | 3.066% |
| Cc1cnc(C(=O)NCc2ccnc(N(C)C)c2)cn1 | 122.7% |
| COc1ccc(CN(CC2CCCO2)C(=O)CN2CCCCC2=O)cc1 (configuration not stated) | 3.552% |
| CCc1nc(C#N)c(N2CCC(c3nc(-c4ccccc4)no3)CC2)o1 | -18.26% |
| COc1ccc(F)cc1C(C)NC(=O)c1nnc(C)s1 (configuration not stated) | 1.178% |
| Cc1nnc(CN2CCCC2c2cccc(Br)c2)o1 (configuration not stated) | 20.93% |
| COc1c(C)cnc(CSc2nnc(C)s2)c1C | 6.724% |
| CCCn1ncnc1C(C)NC(=O)CC1CCN(C(C)C)CC1 (configuration not stated) | -1.645% |
| CCOCCCn1c(NC(=O)c2scnc2C)nc2ccccc21 | 25.92% |
| O=C(Cc1ccsc1)N1C[C@@H]2COC[C@]2(COc2cccnc2)C1 | 95.21% |
| O=C(NCC1CCOC1)Nc1ccc(OCC(F)(F)F)nc1 (configuration not stated) | -13.99% |

| Structure (SMILES) | Percent Effect |
| --- | --- |
| COC(=O)c1cccn1C1CCN(C(=O)c2cc(F)ccc2C)CC1 | 95.76% |
| CC(C)c1noc(CNc2cccc(-c3nnnn3C)c2)n1 | -7.266% |
| O=C(CC1CC1)N[C@@H]1CN(c2ncccn2)C[C@@H]2CCCO[C@@H]21.O=C(O)C(F)(F)F | -2.682% |
| Cc1ccc(NS(=O)(=O)c2cc(C(=O)O)oc2C)c(Br)c1 | 0.9383% |
| O=C(Cc1cccs1)N1CC(c2nc(-c3cnccn3)no2)C1 | 16.37% |
| Cc1nc(CCC(=O)N2Cc3cnc(-c4ccccc4)nc3C2)n[nH]1 | -6.082% |
| COCC(=O)N1CCCC1c1nccnc1Nc1ncccn1 (configuration not stated) | 112.6% |
| Brc1cccc(C2(CNCc3cc[nH]c3)CCOCC2)c1 | -10.11% |
| CCOCCC(=O)N(C)Cc1noc(C(C)C)n1 | -6.768% |
| COCCN(C)CCN1CC2(CCN(C3CCOCC3)CC2)OC1=O | -18.87% |
| COCCn1cc2c(n1)C(CNCc1cccc(OC)c1)OCC2.O=C(O)C(F)(F)F (configuration not stated) | 125% |
| Cc1nc(CN2C(=O)COC3(CCN(C)CC3)C2C)cs1.O=C(O)C(F)(F)F (configuration not stated) | 127.2% |
| NC(=O)c1csc(C(=O)N2CCCC(n3cccn3)C2)c1 (configuration not stated) | 118.9% |
| N#Cc1ccc(CN2CCN(C(=O)CCn3cncn3)CC2)cc1 | -1.452% |
| CC(C)n1c(=O)c2sccc2n(CC(=O)Nc2cccc(Cl)c2)c1=O | 121.3% |
| CC(C)c1cc(N2CC[C@H](F)C2)n2nccc2n1 | -1.052% |
| CN(C)C(=O)CCNC(=O)c1cnc(-c2ccccc2)nc1 | -4.598% |
| COc1ccnc(N2CCC3(CCCN(CC4CC4)C3=O)C2)n1 (configuration not stated) | -5.296% |
